Screens from PubChem BioAssay.
HP1b binding inh: blocks HP1-beta chromodomain binding to methylated histone tails; P83916; AlphaScreen HP1-beta / biotin-H3K9me3 peptide binding; Potency, µM (series often up to 114 µM), for inactives: top-dose activity change, negative = inhibition, usual class: inhibitors; 0.56% of 390,000 active; also: nearly all actives have a fitted effect of over 70% in size
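AlphaScreen: HP1-beta (50 nM) preformed 30 min with biotin-H3(1-18)K9me3 peptide (50 nM) in PBS pH 7.4, 0.01% Tween-20. Compound added for 30 min at RT, then streptavidin donor/nickel chelate acceptor beads (10 ug/mL) for 30 min.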
JMJD2A Tudor inh: JMJD2A Tudor domain (human) inhibition; O75164; AlphaScreen JMJD2A-Tudor / H3K4me3 peptide binding; Potency, µM (series often up to 114 µM), inactives show top-dose activity change, negative = inhibition, hits mostly inhibitors; 4.4% of 390,000 active; also: % is scaled to controls: 0 for no effect and ±100 for the full control effect; nearly all actives have a fitted effect of over 50% in size
TDP1 block: inhibitors of human tyrosyl-DNA phosphodiesterase TDP1. Q9NUW8. Potency, µM (highest dose often 130 µM), inactives show at the top dose activity change, negative = inhibition, actives largely listed as inhibitors. recombinant TDP1, AlphaScreen DNA substrate cleavage. AID 485290. 0.28% of 350,000 active; also: % is scaled to controls: 0 for no effect and ±100 for the full control effect; nearly all actives have a fitted effect of over 40% in size
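E. coli-derived human Tdp1, 1 nM final. Cpd preinc 15 min RT; substrate 15 nM final, 5 min RT; AS bead mix 10 ug/ml final, 10 min RT. Signal loss = tyrosine-FITC cleavage. No-enzyme wells = max signal.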
Sfp PPTase inh: blocks B. subtilis Sfp PPTase activity; 3.5% of 310,000 active; Biochemical Sfp PPTase activity, qHTS; AID 1490; Q9F4F7; Potency, µM, inactives show largest response in the series, negative = inhibition, most hits filed as inhibitors;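 also: the enzyme is Sfp with the accession as filed and its product quenches rhodamine fluorescence; 0% = enzyme reaction without inhibitor and -100% = no enzyme wells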
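Buffer: 50 mM Hepes-Na pH 7.6, 10 mM MgCl2, 0.01% Nonidet P-40, 0.01% BSA. Enzyme 15 nM, pre-exposed to compound 15 min; substrates then added and fluorescence change tracked over 30 min.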
BAZ2B inh: blocks human BAZ2B | AlphaScreen BAZ2B-H3K14Ac peptide displacement | Potency, µM (highest dose often 114 µM), for inactives: at the highest dose activity change, negative = inhibition, hits mostly inhibitors | 4.4% of 360,000 active; also: % is scaled to controls: 0 for no effect and ±100 for the full control effect; nearly all actives have a fitted effect of over 60% in size
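AlphaScreen displacement of biotin-H3(5-23)K14Ac peptide (50 nM final) from BAZ2B (50 nM final) in PBS pH 7.4, 0.01% Tween-20; complex preformed 30 min RT, then compounds (top 110 uM) 30 min RT, beads 20 min dark.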
G9a block: G9a (human) methyltransferase inhibition | AID 504332 | Potency, µM (highest dose often 102 µM), for inactives: at the top dose activity, negative = inhibition, usual class: inhibitors | G9a H3K9 monomethylation, AlphaScreen, 2 h | 8.8% of 350,000 active; also: % is scaled to controls: 0 for no effect and ±100 for the full control effect; nearly all actives have a fitted effect of over 75% in size
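AlphaScreen read-out: biotin-H3K9 peptide (500 nM) methylation by 20 nM enzyme with 20 uM SAM, 2 h at room temperature after 15 min compound preincubation; anti-monomethyl H3K9 antibody plus donor/acceptor beads, 10 min dark.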
* hit, by the source's call; ? = inconclusive; . = not tested or not shown; [ ] = another dose, or the depositor's remark. An excerpt weighted towards active compounds, which were near 12% of everything screened. Calls follow the shape of the dose curve; as a rule, active = well fitted curve in the direction sought with a large enough effect; inconclusive = small, poorly fitted or top-dose-only effect, or another doubt; inactive = no such curve, though single readings can be large; an effect the other way counts as inactive or inconclusive. Potency is read from the fitted curve at half-maximal effect.

SMILES | HP1b binding inh | JMJD2A Tudor inh | TDP1 block | Sfp PPTase inh | BAZ2B inh | G9a block
Cc1ccc(C(=O)OCC(=O)c2c[nH]c3ccccc23)cc1S(=O)(=O)N1CCOCC1 | 22.1% | -4.8% | -2.3% | . | 3.5% | ?
COCCSc1nc(N)c2c3c(sc2n1)CN(C)CC3 | 25.5% | -16.8% | 7.7% | 7.6% | -9.6% | .
Cc1ccc(-c2csc(=Nc3ccccc3)n2Cc2ccc3c(c2)OCO3)cc1C | -7.0% | ? | -4.5% | . | 100µM* | 14.1µM*
Cn1cccc1/C=N/n1cnnc1 | 21.7% | -27.0% | -2.4% | -5.5% | 79.4µM* | ?
C=Cc1cccc(C)c1 | . | . | 15.5% | . | . | .
COc1cc(Cl)cc(C2NC(=S)NC(c3ccccc3)=C2C(C)=O)c1OCC(=O)O (stereo unspecified) | -4.6% | ? | . | ? | ? | .
CN(Cc1ccccc1)/C(=N/O)c1cccc(Cl)c1 | 26.6% | -7.4% | . | 7.7% | -7.3% | 0.4%
O=[N+]([O-])c1cccc(S(=O)(=O)N/N=C\c2ccc3c(c2)OCO3)c1 | 28.0% | -15.9% | 6.0% | -0.8% | -34.2% | -11.8%
Cc1ccc(CSc2nnc(-c3cccc4ccccc34)o2)cc1 | 294.0% | 240.7% | 44.7µM* | . | . | .
O=C(c1cnc2ccccc2n1)N1CCN(c2ccc(C(F)(F)F)cn2)CC1 | 25.1% | -2.8% | 3.7% | 13.6% | -0.5% | 11.3%[59 µM]
O=[N+]([O-])c1ccccc1/C=N\N1CCN(Cc2ccccc2Cl)CC1 | ? | 35.5µM* | . | -17.9% | 28.2µM* | .
O=C(NCC(=O)N(Cc1cccs1)C(C(=O)NC1CCCC1)c1ccncc1)c1ccco1 (stereo unspecified) | 26.6% | 0.6% | -2.3% | 25.1µM* | ? | ?
CCC(CO)Oc1cc(NCc2cccc(OC)c2)c2ncn(C(C)C)c2c1 (stereo unspecified) | 15.1% | ? | 7.4% | . | . | .
O=C(O)c1cccc(NC(=S)NC(=O)c2ccncc2)c1 | -19.3% | ? | ? | ? | . | 44.7µM*
COc1ccc(C2Nc3cccc4cccc(c34)N2)cc1Br | ? | 39.8µM* | . | -16.4% | 44.7µM* | 35.5µM*
COc1ccc(C2Nc3ccccc3C(=O)N2Cc2cccc3ccccc23)cc1COc1ccc(NC(C)=O)cc1 (stereo unspecified) | . | 79.4µM* | 2.2% | . | . | .
CCOc1ccc(/C=C/C2=Cc3c(sc(NC(=O)CSc4n[nH]c(N)n4)c3C#N)C(C)(C)C2)cc1 | -30.3% | ? | 7.4% | 39.8µM* | 39.8µM* | ?
COCc1nnc(NC(=O)c2ccc(S(=O)(=O)N3CCCC3)cc2)o1 | 28.7% | 12.6µM* | 3.2% | -19.2% | 20µM* | 3.1%
CC(NS(=O)(=O)c1ccc(NC(=O)N2CCCCC2)cc1)c1ccccc1 (stereo unspecified) | 11.8% | -13.1% | 0.2% | 11.6% | -7.6% | 1.9%
O=C(c1ccccc1)[C@@H]1[C@@H](C(=O)c2ccc(F)cc2)[C@@]2(C(=O)Nc3ccccc32)[C@H]2c3ccccc3C=CN12 | 23.3% | -30.5% | 5.5% | -17.4% | -35.7% | 12.6µM*
CCN(CC)CCCn1c2c(c(SCC(=O)N3CCc4ccccc43)nc1=O)CCC2 | 2.1% | -26.9% | . | . | -6.6% | 12.4%[0.501 µM]
Oc1ccc(Nc2nc(-c3ccc(O)cc3)cs2)cc1 | ? | ? | 13.4% | 6.3% | 28.2µM* | ?
CN(Cc1ccccc1)C(=C(Cl)Cl)/C(=C1/NCCN1C)[N+](=O)[O-] | 28.3% | -3.5% | 2.7% | 20.6% | -33.3% | 50.1µM*
